Results from PubChem BioAssay AID493012 (Sanford-Burnham Center for Chemical Genomics, 2011).
Out of some 330,000 compounds screened, about 930 (0.28%) were called active.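 Rule for the calls: active = inhibition of at least 40% at 20 µM, with no more than 30% in the related APOBEC3A deaminase screen; inactive = the rest.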 Shown is part of a subset that was picked to be rich in actives.

Each compound was assayed against DNA dC->dU-editing enzyme APOBEC-3G (Homo sapiens) (UniProt Q9HC16) (assay: APOBEC3G DNA deaminase inhibitors, primary screen, biochemical, fluorescence, single-stranded DNA substrate, uHTS (AID 493012;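 note: plate controls were DMSO wells with A3G for no effect and wells lacking A3G enzyme for full effect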)). Conditions: recombinant A3G, ssDNA deamination FAM/TAMRA fluorescence; at 20 µM; stronger effect = higher value.
DNA dC->dU-editing enzyme APOBEC-3G (Homo sapiens), sequence (Q9HC16 whole entry, looked up): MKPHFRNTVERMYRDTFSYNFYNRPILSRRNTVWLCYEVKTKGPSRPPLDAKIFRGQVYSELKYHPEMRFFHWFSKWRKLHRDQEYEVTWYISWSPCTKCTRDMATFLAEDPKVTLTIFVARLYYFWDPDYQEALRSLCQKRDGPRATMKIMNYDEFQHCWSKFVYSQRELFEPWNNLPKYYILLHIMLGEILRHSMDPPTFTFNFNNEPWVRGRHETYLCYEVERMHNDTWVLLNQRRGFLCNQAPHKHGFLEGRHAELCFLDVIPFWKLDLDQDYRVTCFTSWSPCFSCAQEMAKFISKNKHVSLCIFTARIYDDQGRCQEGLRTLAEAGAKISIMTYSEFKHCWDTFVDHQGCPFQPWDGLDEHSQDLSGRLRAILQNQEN

Compound	inhibition
CC1c2nc3ccccc3n2C(CC(=O)NCCCN2CCOCC2)C(=O)N1Cc1ccccc1 (stereo not given)	-9.69% (inactive)
CCOC(=O)C1=C(C)Nc2sc(C(=O)c3ccc(Br)cc3)c(N)c2C1c1ccc(C(=O)OC)cc1 (stereo not given)	-6.26% (inactive)
FC(F)(F)C1CCCN(c2nsc3ccccc23)C1 (stereo not given)	72.5% (active)
COc1ccc(OCc2nnc3n2N=C(c2ccccc2)C(CC(=O)O)S3)cc1 (stereo not given)	65.2% (active)
O=c1c2ccccc2oc2nc(C3CCCCC3)n(Cc3ccco3)c(=O)c12	-6.57% (inactive)
S=c1[nH]nc(Nc2ccccc2)s1	42.7% (active)
COC(=O)c1c(C)[nH]c(C)c1-c1ccc([N+](=O)[O-])cc1	-8.28% (inactive)
COc1cccc(NC(=O)CN(C)C(=O)CSCc2nc3scc(-c4cccs4)c3c(=O)[nH]2)c1	-7.77% (inactive)
COc1ccc(NC(=O)c2oc3ccc(S(=O)(=O)N4CCOCC4)cc3c2C)cc1	-7.26% (inactive)
Cc1nc2scc(-c3cccs3)c2c(=O)n1N	42.5% (active)
S=c1[nH]cc(-c2ccc(Cl)cc2)n1-c1ccccc1	-4.18% (inactive)
N#CCC(=O)Nc1ccc(C(=O)OCC(=O)Nc2sc3c(c2C#N)CCCC3)cc1	-9.04% (inactive)
CCc1c(C)[nH]c(=S)c(C#N)c1C	40.3% (active)
CCN(CC)C(=O)CSC(Nc1cccc(F)c1)=C(C#N)C#N	-2.9% (inactive)
COc1cc(C(=S)N2CCOCC2)ccc1O	-1.79% (inactive)
CCOC(=O)c1sc(=S)n2c1[nH]c(=O)c1ccc(C(=O)OC)cc12	41.3% (active)
Cc1[nH]c2ccccc2c1C(=O)CN1CC(C)CC(C)C1 (stereo not given)	-4.14% (inactive)
COc1ccc(C2CC(c3ccc([N+](=O)[O-])cc3)=NN2C(C)=O)cc1 (stereo not given)	1.76% (inactive)
COC(=O)c1cccc(NC(=O)c2cccc(N3C(=O)CCC3=O)c2)c1	-9.31% (inactive)
CCOc1ccc(-c2cn(S(=O)(=O)c3cccc4nsnc34)nc2N)cc1	0.75% (inactive)

Compound	inhibition
O=C(CSc1ncccn1)NCCc1ccccc1	-0.062% (inactive)
CCN(CC)CC(=O)Nc1sc2c(c1C(=O)c1ccccc1C)CCC2	1.14% (inactive)
O=C(NCC(=O)N1CCCC(C(F)(F)F)C1)c1ccccc1F (stereo not given)	-2.23% (inactive)
COc1ccc2c(C)cc3nnnn3c2c1	-2.56% (inactive)
CCNC(=O)CC1C(=O)N(c2ccc(F)cc2)C(=O)N1CCc1sccc1C (stereo not given)	-6.98% (inactive)
COc1ccccc1-n1cn[nH]c1=S	-7.32% (inactive)
COc1cc(/C=N/n2c(C)n[nH]c2=S)ccc1OCc1ccccc1	9.64% (inactive)
O=C(Cc1ccsc1)N1CCN(S(=O)(=O)c2cc(C(F)(F)F)cc(C(F)(F)F)c2)CC1	-3.29% (inactive)
Cc1sc(NC(=O)c2ccc3ncsc3c2)c(C(N)=O)c1C	-14.1% (inactive)
CCn1cc(C(=O)NCC(=O)NC(C)(C)CO)c(=O)c2cc3c(cc21)OCO3	5.44% (inactive)
N=c1c2c3c(sc2ncn1CCCN1CCOCC1)CCCCC3	2.15% (inactive)
COc1ccc(C(=O)CC(=O)C(=O)Nc2cc([N+](=O)[O-])ccc2OC)cc1	-6.63% (inactive)
O=C1C=CC(=O)N1c1ccc(N2CCCCC2)cc1	56.8% (active)
COc1ccc(C2=NO[C@@H]3C(=O)N(Cc4ccccc4)C(=O)[C@H]23)cc1OC	-9.52% (inactive)
C/C=C\C=C\C(=O)N1CC2(CC(c3cccc(NC(=O)/C(C)=C\C)c3)=NO2)C[C@H]1C(N)=O (stereo not given in full)	-3.46% (inactive)
Cc1cccc(NC(=O)c2ccc(S(=O)(=O)N(C)CC3CCCO3)cc2)c1C (stereo not given)	1.74% (inactive)
Cc1ccc(CN2CCN(/N=C/c3ccco3)CC2)c(C)c1	-10.3% (inactive)
CCOC(=O)c1ccc(Nc2cc3ccccc3c(=O)[nH]2)cc1	-6.08% (inactive)
O=C(Cn1cnc([N+](=O)[O-])n1)NCCc1ccccc1	61.5% (active)
O=C(COc1cc(Cl)c(Cl)cc1Cl)NC(=O)NC1CCCC1	-1.68% (inactive)

Compound	inhibition
Cc1ccnc(-n2sc3ccccc3c2=O)n1	87% (active)
CCCCCC(O)c1cccc(OCc2ccc3ccccc3n2)c1 (stereo not given)	-6.99% (inactive)
CC(C)NC(=O)NNc1c(Cl)cncc1Cl	-7.21% (inactive)
O=c1c2ccccc2nnn1CSc1nc2sc3c(c2c(=O)n1CC1CCCO1)CCC3 (stereo not given)	-0.082% (inactive)
CCOC(=O)C1=C(N)N2C(=O)C(C)SC2=C(C(=O)OCC)C1c1cc(OC)c(OC)c(OC)c1 (stereo not given)	-2.88% (inactive)
COc1cccc(NC(=O)c2nn(C34CC5CC(CC(C5)C3)C4)cc2[N+](=O)[O-])c1	0.433% (inactive)
CCCNC(=S)N1CCC(NC(=O)C23CC4CC(CC(C4)C2)C3)CC1	-5.11% (inactive)
O=C1CC(N2CCN(c3ccc(F)cc3)CC2)C(=O)N1c1ccccc1 (stereo not given)	-7.4% (inactive)
COC(=O)c1cccc(N(C(=O)c2ccco2)C(C(=O)NC2CCCC2)c2ccco2)c1 (stereo not given)	0.606% (inactive)
O=C(Cn1cnc2cc([N+](=O)[O-])ccc2c1=O)NC(=O)NCc1ccccc1	-6% (inactive)
Cc1ccc(OCc2n[nH]c(=S)n2-c2ccccc2)cc1	9.43% (inactive)
C=C(C)C(=O)Nc1cccc(C2=NOC3(C2)C[C@H](C(N)=O)N(C(=O)C(c2ccccc2)c2ccccc2)C3)c1 (stereo not given in full)	53.1% (active)
CCOC(=O)NC(=O)C(=CNc1cccc(OC)c1)C(=O)NC(=O)OCC	-5.67% (inactive)
CC(Oc1ccc(F)cc1)C(=O)Nc1ccccc1C(=O)NC1CC1 (stereo not given)	-11.6% (inactive)
CC(C)C1Nc2c(C(=O)O)cccc2C(Nc2ccccc2C(=O)O)C1(C)C (stereo not given)	3.35% (inactive)
Fc1ccc(Nc2nnns2)cc1	48.9% (active)
Cc1ccc(S(=O)(=O)N2CCC(Oc3ccc(-n4cnnn4)cc3)CC2)cc1	-1.49% (inactive)
Cc1ccsc1/C=N/n1c(=S)[nH]nc(C)c1=O	-0.898% (inactive)
COc1ccc(C2CC(c3ccccc3)=NN2C(=O)COC(=O)COc2ccccc2)cc1 (stereo not given)	-5.97% (inactive)
CC(=O)Nc1ccc(S(=O)(=O)Nc2ccc(N3CCCCC3)cc2)cc1	-1.93% (inactive)
